Experimental data reported in PubChem BioAssay AID1851 (National Center for Advancing Translational Sciences (NCATS), 2009).
Where “and” joins values, the source holds several entries; their conditions need not be identical. Equal entries are not always repeated. Screen size: about 16,000 compounds; about 4,000 (25%) were called active. Inconclusive results (about 26%) are left out. The call rests on the fitted dose curve; in most records, active means well fitted curve in the direction sought with a large enough effect; inconclusive means small, poorly fitted or top-dose-only effect, or effect the other way; inactive means no such curve, though single readings can be large or run the other way. These entries were drawn from the full list.

Molecular target: Cytochrome P450 2C9 (Homo sapiens) (UniProt P11712)
Sequence (P11712 whole entry, looked up): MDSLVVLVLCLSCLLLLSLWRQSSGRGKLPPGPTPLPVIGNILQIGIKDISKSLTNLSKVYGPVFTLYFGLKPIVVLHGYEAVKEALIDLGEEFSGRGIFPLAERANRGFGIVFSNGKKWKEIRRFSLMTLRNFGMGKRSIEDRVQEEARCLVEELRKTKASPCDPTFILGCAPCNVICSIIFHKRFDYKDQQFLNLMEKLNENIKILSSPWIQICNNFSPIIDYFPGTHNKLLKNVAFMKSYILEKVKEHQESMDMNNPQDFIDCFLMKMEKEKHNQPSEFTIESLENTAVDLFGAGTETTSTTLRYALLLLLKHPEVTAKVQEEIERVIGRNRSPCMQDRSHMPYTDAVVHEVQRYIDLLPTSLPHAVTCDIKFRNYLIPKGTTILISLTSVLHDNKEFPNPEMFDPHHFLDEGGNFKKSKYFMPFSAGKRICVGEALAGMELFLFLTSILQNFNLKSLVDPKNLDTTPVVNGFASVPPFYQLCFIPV
Assay: Cytochrome panel assay with activity outcomes
Conditions: recombinant CYP, pro-luciferin dealkylation, luminescence, p450-cyp2c9; series mostly up to 57.1 µM; activity, negative = inhibition: at the top concentration
On the % scale 0 is the no-effect control and ±100 the full control effect.

SMILES | activity, negative = inhibition | AC50
CC(C)(CN)CN | 2.97% [at 11.4 µM] (inactive) | –
CC(=O)N1CCC[C@@]2(CCN(c3ccccc3)C2)C1 | 17.6% (inactive) | –
Oc1ccc(CNCc2ccccc2)c2cccnc12 | -9.84% [at 11.4 µM] (inactive) | –
CCCSc1nc(C)cc(C)c1C(N)=O | 11.5% (inactive) | –
COc1ccc(NS(=O)(=O)c2ccc(I)cc2)cc1N1CCN(C)CC1 | -14% (inactive) | –
Nc1nc(Br)c2c(F)cccc2c1-c1ccc(F)cc1 | – | 2.51 µM (active)
COc1ccc(-n2nnnc2SCC(=O)Nc2ccccc2)cc1 | -16.3% (inactive) | –
C/C(=N\N=C1\NC(=O)CC(C(=O)O)S1)c1cccs1 (centres undefined) | -23% (inactive) | –
COc1ccc(NC(=O)CC2C(=O)N(c3cccc(OC)c3)C(=O)N2C2CCCCC2)cc1 (centres undefined) | – | 15.8 µM (active)
COc1ccc(/C=N/NC(=O)c2cc(-c3ccc(C)cc3C)nc3ccccc23)cc1COC(C)=O | – | 0.794 µM (active)
C/C=C\C(=O)N(CC)c1ccccc1C | -28.3% [at 25.6 µM] (inactive) | –
COc1ccc(-n2c(=O)cnc3cnc(Oc4ccccc4)nc32)cc1 | -20% (inactive) | –
COC(=O)c1ccc(C(NC(=O)c2ccco2)[C@]2(C)C[C@H]2C2CCCCC2)cc1 (some centres undefined) | – | 10 µM (active)
CCCn1c(=O)c2[nH]c(C3CCCC3)nc2n(CCC)c1=O | -16.3% (inactive) | –
O=C(NCC1CCCO1)c1ccc(CS(=O)(=O)Cc2ccc(F)cc2)o1 (centres undefined) | 25.2% (inactive) | –
C=C1C(=O)C=C2CN(C(=O)c3ccccc3)[C@@](Cc3ccc(F)cc3)(C(=O)OC)[C@@H]12 | – | 3.98 µM (active)
CN(C)Cc1c[nH]c2nc[nH]c(=O)c12 | 4.29% [at 11.4 µM] (inactive) | –
Cc1cc(NC(=O)C2CCCCC2)nc2c1c(=O)oc1ccccc12 | – | 14.1 µM (active)
CC(C)(C)c1cc(C(=O)O)c(CN2CCCCC2)o1 | -7.32% (inactive) | –
Cc1[nH]nc(Nc2ccccc2)c1[N+](=O)[O-] | – | 20 µM (active)
Clc1ccc2c(c1)C=Nc1c(NCc3ccccc3)ncnc1O2 | -15.6% (inactive) | –
Cc1cc(C)n(C(=O)c2cc3c(s2)CCCC3)n1 | – | 11.2 µM (active)
C[C@H](NC[C@H](O)CP(=O)(O)CC1CCCCC1)c1ccc(Cl)c(Cl)c1 | 5.16% (inactive) | –
C(=C\c1nnc(-c2cccs2)o1)/c1ccccc1 | – | 14.1 µM (active)
O=C(NNS(=O)(=O)c1cc(Cl)cc(Cl)c1)c1sccc1-n1cccc1 | – | 0.126 µM (active)

SMILES | activity, negative = inhibition | AC50
CC(=O)OC[C@H]1O[C@@H](O/N=C2/[C@H]3O[C@@H]3[C@@H](O)[C@H]3[C@H]2CCn2c(=O)n(-c4ccccc4)c(=O)n23)[C@H](OC(C)=O)[C@@H](OC(C)=O)[C@@H]1OC(C)=O | 10.3% [at 11.4 µM] (inactive) | –
CS(=O)(=O)Nc1cccc(-c2cncnc2-n2ccnc2)c1 | 10.1% [at 2.29 µM] (inactive) | –
Cc1ccc(CCN2CC(C(=O)NCCN3CCCCCC3)CC2=O)cc1 (centres undefined) | -28.6% (inactive) | –
COCC(=O)N1CCC2(CC1)CN(C(=O)Nc1cccc(F)c1)C2 | -3.38% (inactive) | –
Cc1noc(C)c1-c1cncnc1N(C)Cc1ccco1 | 17.6% [at 2.29 µM] (inactive) | –
CCOc1cc(NC(=S)Nc2ccccc2)c(OCC)cc1NC(=O)c1ccc(OC)cc1 | – | 1.78 µM (active)
O=C(O)c1cc([N+](=O)[O-])ccc1NCCCc1ccccc1 | – | 0.501 µM (active)
O=C(O)C1=C/C(=C(/c2ccccc2)c2cc(C(=O)O)c(O)c3ccccc23)c2ccccc2C1=O | 1.25% [at 11.4 µM] (inactive) and -1.88% [at 11.4 µM] (inactive) | –
Cc1ccnc2nc(C(=O)OCC(=O)Nc3ccc4c(c3)OC(F)(F)O4)nn12 | -25.1% (inactive) | –
N#Cc1ccccc1-c1ccc2ncnc(NC3CC3)c2c1 | -9.89% [at 2.29 µM] (inactive) | –
CC(C)(Sc1ccc(CCN(CCCCC2CCCCC2)C(=O)NC2CCCCC2)cc1)C(=O)O | -9.97% (inactive) | –
COc1cc2c3cc1Oc1c(OC)c(OC)cc4c1[C@@H](Cc1ccc(O)c(c1)Oc1ccc(cc1)C[C@@H]3N(C)CC2)CN(C)C4 | -25.3% [at 11.4 µM] (inactive) | –
CCOC(=O)c1c(NC(=O)CSc2nnnn2C)sc(C)c1C | – | 22.4 µM (active)
O=c1ccc(Oc2nc(N3CCOCC3)nc(N3CCOCC3)n2)n[nH]1 | -26.1% (inactive) | –
CCOC(=O)c1cc2c(C(F)(F)F)cc(-c3ccccc3)nc2o1 | – | 2.24 µM (active)
O=C(N/N=C/c1ccc2cccc(OCc3ccccc3)c2n1)c1ccc(Br)cc1 | – | 3.55 µM (active)
COc1ccc2c(c1)N(CC[C@H]1CCCCN1C)c1ccccc1S2 | -3.81% [at 11.4 µM] (inactive) | –
O=C(O)c1ccc2c3c1cccc3c(=O)n1c3ccccc3nc21 | – | 0.158 µM (active)
CO/N=C1/c2cc(OC)ccc2O[C@@H](c2cccc(OC)c2)[C@H]1O | -0.557% [at 11.4 µM] (inactive) | –
S=C(Nc1ccccc1)Nc1ccc(OCc2ccccc2)cc1 | -35.1% (inactive) | –
CS(=O)(=O)Nc1cccc(-c2ccc3ncnc(NCCN4CCOCC4)c3c2)c1 | 19% [at 2.29 µM] (inactive) | –
O=c1oc2cc(N=Cc3ccc4c(c3)OCO4)ccc2c2ccccc12 | -21.1% [at 11.4 µM] (inactive) | –
C#CCOC(=O)Nc1ccc(=O)n(Cc2c(Cl)cccc2Cl)c1 | – | 1.58 µM (active)
CC(C)CO/N=C1/C[C@@H](O)[C@@H](O)[C@@H]2[C@@H]3C(=O)N(C[C@@H]4CCCO4)C(=O)[C@H]3CC[C@H]12 | 9.45% [at 11.4 µM] (inactive) | –
